Activity calls are given as the source filed them. Rule for the calls: active = hit-call score of the fitted dose curve at least 0.9, where 1 is the maximum; inactive = score below 0.9.
Columns and labels:
[1] = APR_HepG2_NuclearSize_72hr: Apredica 72-hour HepG2 Assay for Nuclear Size (AID 2282925); settings: high-content imaging, actives raise or lower the signal
Summary of the method: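 HepG2 cells dosed 72 h at 0.39–200 uM (10 concentrations, duplicate) in 0.5% v/v DMSO final. Fixed, Hoechst 33342-stained nuclei imaged; nuclear diameter measured by automated image analysis. Bidirectional fit versus DMSO.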

[2] = ATG_CRE_CIS: Attagene CIS-FACTORIAL HepG2 Assay for human cAMP Responsive Element (CRE) binding protein 3 (AID 2282926); settings: HepG2 CRE cis-reporter, Attagene multiplexed mRNA; actives raise or lower the signal
Summary of the method: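 HepG2 cells transiently transfected with a multiplexed reporter library (CRE-driven unit among them) were dosed for 24 h. Reporter mRNA was quantified by RT-PCR, fluorescent labelling, HpaI digestion and capillary electrophoresis, with bidirectional fitting against DMSO baseline.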

[3] = biological target: CCAAT/enhancer-binding protein beta (Homo sapiens) (UniProt P17676); experiment: ATG_C_EBP_CIS: Attagene CIS-FACTORIAL HepG2 Assay for human CCAAT/Enhancer Binding Protein (C/EBP) beta (AID 2282927); settings: HepG2 Attagene cis-factorial transcription factor reporter; actives raise or lower the signal
CCAAT/enhancer-binding protein beta (Homo sapiens), sequence (P17676 whole entry, looked up): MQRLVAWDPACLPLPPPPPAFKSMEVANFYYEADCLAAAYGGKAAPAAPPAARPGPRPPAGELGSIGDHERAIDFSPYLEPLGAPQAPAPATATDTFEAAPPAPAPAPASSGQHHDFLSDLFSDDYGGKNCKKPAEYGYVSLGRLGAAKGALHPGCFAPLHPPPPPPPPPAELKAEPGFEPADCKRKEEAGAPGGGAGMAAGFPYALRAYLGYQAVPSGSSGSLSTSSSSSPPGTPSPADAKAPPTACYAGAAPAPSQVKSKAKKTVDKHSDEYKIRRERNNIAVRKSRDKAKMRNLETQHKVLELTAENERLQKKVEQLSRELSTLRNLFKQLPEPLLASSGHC
Summary of the method: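 Transiently transfected HepG2 (MRTU library, endogenous TF-driven promoters); 24 h dosing; total RNA → oligo(dT) RT → PCR → 6-FAM primer extension → HpaI digest → CE; fit bidirectionally vs DMSO.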

[4] = ATG_DR4_LXR_CIS: Attagene CIS-FACTORIAL HepG2 Assay for human Liver X Receptor (LXR), DR4 submotif (AID 2282929); settings: HepG2 Attagene DR4 cis-reporter, mRNA transcription; actives raise or lower the signal
Summary of the method: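 Fluorescence intensity of labelled reporter cDNA fragments, separated by capillary electrophoresis, gives the signal. HepG2 cells bearing cis-regulated reporter constructs were treated 24 h; activity fitted bidirectionally relative to DMSO negative control.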

[5] = biological target: Aryl hydrocarbon receptor (Homo sapiens) (UniProt P35869); experiment: ATG_Ahr_CIS: Attagene CIS-FACTORIAL HepG2 Assay for human Aryl Hydrocarbon Receptor (Ahr) (AID 2282930); settings: HepG2 AhR cis-factorial reporter transcription; actives raise or lower the signal
Aryl hydrocarbon receptor (Homo sapiens), sequence (P35869 whole entry, looked up): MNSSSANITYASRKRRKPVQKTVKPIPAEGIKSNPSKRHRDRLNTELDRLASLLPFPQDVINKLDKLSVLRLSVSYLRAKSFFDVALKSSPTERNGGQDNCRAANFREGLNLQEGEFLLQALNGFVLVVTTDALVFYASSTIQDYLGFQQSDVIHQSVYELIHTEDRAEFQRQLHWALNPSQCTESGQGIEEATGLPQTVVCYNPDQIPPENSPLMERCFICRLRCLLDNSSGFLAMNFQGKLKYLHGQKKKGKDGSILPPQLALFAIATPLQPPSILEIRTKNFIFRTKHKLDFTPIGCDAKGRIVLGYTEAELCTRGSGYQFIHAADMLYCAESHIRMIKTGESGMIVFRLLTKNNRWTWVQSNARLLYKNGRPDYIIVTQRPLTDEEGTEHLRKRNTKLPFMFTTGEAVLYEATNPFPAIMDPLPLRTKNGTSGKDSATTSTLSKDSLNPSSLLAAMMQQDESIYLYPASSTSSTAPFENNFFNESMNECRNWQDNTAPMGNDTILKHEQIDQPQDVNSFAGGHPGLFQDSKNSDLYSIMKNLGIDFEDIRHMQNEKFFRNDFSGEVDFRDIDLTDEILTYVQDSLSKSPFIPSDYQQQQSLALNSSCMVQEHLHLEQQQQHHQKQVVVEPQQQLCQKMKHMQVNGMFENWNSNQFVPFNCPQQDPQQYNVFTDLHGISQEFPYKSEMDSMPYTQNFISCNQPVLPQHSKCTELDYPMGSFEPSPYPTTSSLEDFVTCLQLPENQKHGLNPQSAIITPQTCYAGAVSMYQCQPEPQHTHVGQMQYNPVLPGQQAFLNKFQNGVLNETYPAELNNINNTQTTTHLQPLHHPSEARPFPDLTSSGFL
Summary of the method: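 Read-out: reporter mRNA quantified by RT-PCR with fluorescent primer extension and capillary electrophoresis. Human HepG2 liver cells carried transfected cis-promoter reporter units and were exposed to chemical for 24 h; gain or loss fitted relative to DMSO.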

[6] = ATG_AP_1_CIS: Attagene CIS-FACTORIAL HepG2 Assay for human Activator Protein 1 (AP-1) (AID 2282931); settings: HepG2 Attagene cis-factorial AP-1 reporter mRNA; actives raise or lower the signal
Summary of the method: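 Multiplexed HepG2 reporter assay, 24 h dosing. mRNA induction detected by RT-PCR plus capillary electrophoresis. Activity fitted in both directions against DMSO.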

[7] = ATG_AP_2_CIS: Attagene CIS-FACTORIAL HepG2 Assay for human Activator Protein 2 (AP-2) (AID 2282932); settings: HepG2 AP-2 cis-reporter, Attagene transcription factor profiling; actives raise or lower the signal
Summary of the method: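 Multiplexed mRNA reporter assay in HepG2: cis-regulated units report endogenous factor activity after 24 h treatment. Fluorescence from capillary electrophoresis of RT-PCR products gives the signal, with DMSO as baseline.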

[8] = ATG_BRE_CIS: Attagene CIS-FACTORIAL HepG2 Assay for human Bone Morphogenetic Protein (BMP) Response Element (BRE) (AID 2282933); settings: HepG2 BMP response element reporter, Attagene transcription factor profiling; actives raise or lower the signal
Summary of the method: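 Read-out: reporter mRNA induction quantified by RT-PCR and capillary electrophoresis after 24 h chemical exposure of transfected HepG2 cells. Endogenous factor activity on the BMP response element; gain or loss fitted against DMSO baseline.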

[9] = biological target: Retinoic acid receptor alpha (Homo sapiens) (UniProt P10276); experiment: ATG_DR5_RAR_CIS: Attagene CIS-FACTORIAL HepG2 Assay for human Retinoic Acid Receptor Alpha (RARE), DR5 submotif (AID 2282934); settings: HepG2 Attagene cis-factorial RARE DR5 reporter, mRNA; actives raise or lower the signal
Retinoic acid receptor alpha (Homo sapiens), sequence (P10276 whole entry, looked up): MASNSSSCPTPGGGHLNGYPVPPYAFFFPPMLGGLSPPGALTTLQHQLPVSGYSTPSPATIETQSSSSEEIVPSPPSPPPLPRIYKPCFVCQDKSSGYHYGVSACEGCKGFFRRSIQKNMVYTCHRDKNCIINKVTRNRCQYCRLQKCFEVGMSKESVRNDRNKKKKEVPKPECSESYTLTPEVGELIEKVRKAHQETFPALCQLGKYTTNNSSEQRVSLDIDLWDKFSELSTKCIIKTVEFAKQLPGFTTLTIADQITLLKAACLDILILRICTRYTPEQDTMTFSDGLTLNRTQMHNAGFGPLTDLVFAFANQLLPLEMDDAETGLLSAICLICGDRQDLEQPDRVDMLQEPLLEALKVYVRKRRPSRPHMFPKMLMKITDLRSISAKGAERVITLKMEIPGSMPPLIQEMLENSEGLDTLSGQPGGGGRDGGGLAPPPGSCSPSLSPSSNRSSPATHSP
Summary of the method: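 Read-out: DR5-driven reporter transcript measured by RT-PCR, 6-FAM primer extension, HpaI digest and capillary electrophoresis. Human HepG2 liver cells carry transiently transfected cis-element reporter constructs; dosing lasts 24 h. Gain or loss of signal fitted against DMSO baseline.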

[10] = biological target: Transcription factor E2F1 (Homo sapiens) (UniProt Q01094); experiment: ATG_E2F_CIS: Attagene CIS-FACTORIAL HepG2 Assay for human E2F Transcription Factor 1 (AID 2282935); settings: HepG2 Attagene cis-reporter, E2F reporter RNA transcripts; actives raise or lower the signal
Transcription factor E2F1 (Homo sapiens), sequence (Q01094 whole entry, looked up): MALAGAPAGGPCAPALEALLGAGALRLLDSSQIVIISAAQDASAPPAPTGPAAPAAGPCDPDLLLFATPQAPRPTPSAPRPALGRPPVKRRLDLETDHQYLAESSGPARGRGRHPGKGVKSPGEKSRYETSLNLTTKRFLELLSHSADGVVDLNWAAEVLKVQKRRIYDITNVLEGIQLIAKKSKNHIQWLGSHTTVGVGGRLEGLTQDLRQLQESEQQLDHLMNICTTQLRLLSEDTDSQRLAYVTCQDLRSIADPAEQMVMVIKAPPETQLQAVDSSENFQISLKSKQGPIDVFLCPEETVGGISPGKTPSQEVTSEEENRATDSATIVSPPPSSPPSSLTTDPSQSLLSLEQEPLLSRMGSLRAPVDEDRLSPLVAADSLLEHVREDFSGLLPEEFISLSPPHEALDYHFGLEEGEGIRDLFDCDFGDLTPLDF
Summary of the method: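 Measures reporter transcript levels via RT-PCR with capillary electrophoresis detection in HepG2 cells harboring cis-regulated reporter units; 24 h post-dose; bidirectional curve fitting with DMSO as baseline.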

[11] = ATG_E_Box_CIS: Attagene CIS-FACTORIAL HepG2 Assay for human Enhancer Box (E-box) (AID 2282936); settings: HepG2 E-box cis-reporter transcription, actives raise or lower the signal
Summary of the method: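 First, HepG2 cells receive multiple cis-regulated reporter constructs by transient transfection. Next, chemicals are applied for 24 h. Finally, reporter mRNA is quantified via RT-PCR and capillary electrophoresis, with DMSO as baseline.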

[12] = ATG_M_61_CIS: Attagene CIS-FACTORIAL HepG2 Assay for M61 Transcription Factor (Internal Marker) (AID 2282937); settings: HepG2 Attagene CIS-FACTORIAL M61 internal marker reporter; actives raise or lower the signal
Summary of the method: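 Endogenous transcription factor activity in HepG2 is read through transiently transfected cis-element reporter units. After 24 h dosing, RNA undergoes reverse transcription, PCR and primer extension with 6-FAM before capillary electrophoresis; DMSO-referenced bidirectional fit.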

[13] = ATG_EGR_CIS: Attagene CIS-FACTORIAL HepG2 Assay for human Early Growth Response 1 (EGR1) (AID 2282938); settings: HepG2 Attagene CIS-FACTORIAL EGR reporter mRNA; actives raise or lower the signal
Summary of the method: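 Activity is taken as induction or loss of reporter mRNA versus DMSO, fitted bidirectionally. Transcripts from cis-regulated reporter units in transiently transfected HepG2 were measured after 24 h by RT-PCR with capillary electrophoresis.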

[14] = ATG_M_19_CIS: Attagene CIS-FACTORIAL HepG2 Assay for M19 Transcription Factor (Internal Marker) (AID 2282939); settings: HepG2 Attagene CIS-FACTORIAL M19 internal marker reporter; actives raise or lower the signal
Summary of the method: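 Readout: fluorescent reporter-transcript fragments by capillary electrophoresis after RT-PCR. Human HepG2 liver cells carried transfected MRTU constructs reporting endogenous transcription-factor activity; exposure 24 h. Gain or loss of signal fitted relative to DMSO.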

[15] = ATG_ERE_CIS: Attagene CIS-FACTORIAL HepG2 Assay for Estrogen Response Element (ERE) (AID 2282940); settings: HepG2 ERE cis-reporter, Attagene RNA transcript; actives raise or lower the signal
Summary of the method: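 Readout: reporter mRNA induction by RT-PCR, FAM-labelled primer extension, HpaI digestion and capillary electrophoresis, 24 h after dosing transfected HepG2 cells. Endogenous transcription factors act on cis-element-regulated reporters. Gain or loss fitted against DMSO.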

[16] = ATG_Ets_CIS: Attagene CIS-FACTORIAL HepG2 Assay for human Erythroblast Transformation Specific (ETS) (AID 2282941); settings: HepG2 ETS cis-reporter transcription, actives raise or lower the signal
Summary of the method: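 Human HepG2 hepatoma cells were transiently transfected with promoter-driven reporter constructs and treated for 24 hours. Reporter transcripts were quantified by RT-PCR with fluorescent primer extension; bidirectional curve fitting used DMSO as reference.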

[17] = biological target: Hepatocyte nuclear factor 3-beta (Homo sapiens) (UniProt Q9Y261); experiment: ATG_FoxA2_CIS: Attagene CIS-FACTORIAL HepG2 Assay for human Forkhead box A2 (FOXA2) (AID 2282942); settings: HepG2 cis-reporter transcription factor activity, 24 h; actives raise or lower the signal
Hepatocyte nuclear factor 3-beta (Homo sapiens), sequence (Q9Y261 whole entry, looked up): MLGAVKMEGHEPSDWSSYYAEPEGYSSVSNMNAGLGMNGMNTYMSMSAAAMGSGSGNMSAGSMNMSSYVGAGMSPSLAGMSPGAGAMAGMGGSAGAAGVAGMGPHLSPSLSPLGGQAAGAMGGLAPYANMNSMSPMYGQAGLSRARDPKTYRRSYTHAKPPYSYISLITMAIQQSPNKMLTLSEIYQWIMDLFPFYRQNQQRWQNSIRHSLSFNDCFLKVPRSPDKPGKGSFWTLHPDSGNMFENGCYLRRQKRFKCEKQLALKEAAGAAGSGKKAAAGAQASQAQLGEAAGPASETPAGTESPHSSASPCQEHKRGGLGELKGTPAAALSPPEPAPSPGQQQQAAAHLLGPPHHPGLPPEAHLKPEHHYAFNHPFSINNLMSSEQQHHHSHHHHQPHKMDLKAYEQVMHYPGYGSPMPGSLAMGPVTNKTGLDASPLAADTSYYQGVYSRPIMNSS
Summary of the method: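 Reporter transcript induction is measured by fluorescence after capillary electrophoresis of RT-PCR products from HepG2 cells exposed 24 h. Cis-regulated reporter units report endogenous factor activity; curves fitted both directions against DMSO.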

[18] = ATG_FoxO_CIS: Attagene CIS-FACTORIAL HepG2 Assay for human Forkhead box O (FoxO) (AID 2282943); settings: HepG2 Attagene cis-reporter, FoxO element, mRNA; actives raise or lower the signal
Summary of the method: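 Read-out: fluorescence of 6-FAM-labelled reporter cDNA fragments resolved by capillary electrophoresis. Transiently transfected HepG2 cells were dosed for 24 h; activity fitted in both directions relative to DMSO controls.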

[19] = ATG_GATA_CIS: Attagene CIS-FACTORIAL HepG2 Assay for human GATA Binding Protein (AID 2282944); settings: HepG2 GATA cis-element reporter, Attagene multiplex mRNA; actives raise or lower the signal
Summary of the method: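 Read-out: fluorescent reporter mRNA fragments resolved by capillary electrophoresis after RT-PCR. Human liver HepG2 cells carried transiently transfected cis-regulated reporter constructs; chemicals incubated 24 h; gain or loss of signal fitted relative to DMSO.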

CC(=O)OC/C=C(\C)CCC=C(C)C
outcome [1]: inactive | outcome [2]: inactive | outcome [3]: inactive | outcome [4]: inactive | outcome [5]: inactive | outcome [6]: inactive | outcome [7]: inactive | outcome [8]: inactive | outcome [9]: inactive | outcome [10]: inactive | outcome [11]: inactive | outcome [12]: inactive | outcome [13]: inactive | outcome [14]: inactive | outcome [15]: inactive | outcome [16]: inactive | outcome [17]: inactive | outcome [18]: inactive | outcome [19]: inactive

Cc1cc(=O)[nH]c(=S)[nH]1
outcome [1]: inactive | outcome [2]: inactive | outcome [3]: inactive | outcome [4]: inactive | outcome [5]: inactive | outcome [6]: inactive | outcome [7]: inactive | outcome [8]: inactive | outcome [10]: inactive | outcome [11]: inactive | outcome [12]: inactive | outcome [13]: inactive | outcome [14]: inactive | outcome [15]: inactive | outcome [16]: inactive | outcome [17]: inactive | outcome [18]: inactive | outcome [19]: inactive

Cc1ccccc1Cl
outcome [1]: inactive | outcome [2]: inactive | outcome [3]: inactive | outcome [4]: inactive | outcome [5]: inactive | outcome [6]: inactive | outcome [7]: inactive | outcome [8]: inactive | outcome [10]: inactive | outcome [11]: inactive | outcome [12]: inactive | outcome [13]: inactive | outcome [14]: inactive | outcome [15]: inactive | outcome [16]: inactive | outcome [17]: inactive | outcome [18]: inactive | outcome [19]: inactive

C1CCC(SSC2CCCCC2)CC1
outcome [1]: inactive | outcome [2]: inactive | outcome [3]: inactive | outcome [4]: inactive | AC50 [5]: 66.3 µM (active) | AC50 [6]: 125 µM (active) | outcome [7]: inactive | outcome [8]: inactive | outcome [9]: inactive | outcome [10]: inactive | outcome [11]: inactive | outcome [12]: inactive | outcome [13]: inactive | AC50 [15]: 56.7 µM (active) | outcome [16]: inactive | outcome [17]: inactive | outcome [18]: inactive | outcome [19]: inactive

CN1CCN(Cc2cc(-c3ccc4[nH]c(=O)oc4c3)co2)[C@@H](c2ccc(F)cc2)C1
outcome [1]: inactive | AC50 [2]: 33 µM (active) | outcome [3]: inactive | AC50 [4]: 56.5 µM (active) | outcome [5]: inactive | AC50 [6]: 53.9 µM (active) | outcome [7]: inactive | outcome [8]: inactive | outcome [10]: inactive | outcome [11]: inactive | outcome [12]: inactive | AC50 [13]: 33 µM (active) | outcome [15]: inactive | outcome [16]: inactive | outcome [17]: inactive | outcome [18]: inactive | outcome [19]: inactive

CNCc1cc(F)ccc1Oc1ccc(Cl)c(Cl)c1
AC50 [1]: 103 µM (active) | outcome [2]: inactive | outcome [3]: inactive | outcome [4]: inactive | outcome [5]: inactive | outcome [6]: inactive | outcome [7]: inactive | outcome [8]: inactive | outcome [9]: inactive | outcome [10]: inactive | outcome [11]: inactive | outcome [12]: inactive | outcome [13]: inactive | outcome [15]: inactive | outcome [16]: inactive | outcome [17]: inactive | outcome [18]: inactive | outcome [19]: inactive

CC(C)c1ccc(C(=O)N=C(N)N)cc1S(C)(=O)=O
outcome [1]: inactive | outcome [2]: inactive | outcome [3]: inactive | outcome [4]: inactive | outcome [5]: inactive | outcome [6]: inactive | outcome [7]: inactive | outcome [8]: inactive | outcome [9]: inactive | outcome [10]: inactive | outcome [11]: inactive | outcome [12]: inactive | outcome [13]: inactive | AC50 [15]: 71.7 µM (active) | outcome [16]: inactive | outcome [17]: inactive | outcome [18]: inactive | outcome [19]: inactive

C[Si]1(C)O[Si](C)(C)O[Si](C)(C)O[Si](C)(C)O1
outcome [1]: inactive | outcome [2]: inactive | outcome [3]: inactive | AC50 [4]: 49.6 µM (active) | outcome [5]: inactive | outcome [6]: inactive | outcome [7]: inactive | outcome [8]: inactive | outcome [10]: inactive | outcome [11]: inactive | outcome [12]: inactive | outcome [13]: inactive | AC50 [15]: 27.2 µM (active) | outcome [16]: inactive | outcome [17]: inactive | outcome [18]: inactive | outcome [19]: inactive

From PubChem BioAssay (EPA / NIEHS)
